Measured values from PubChem BioAssay AID2111 (National Center for Advancing Translational Sciences (NCATS), 2009).
Where “and” joins values, the source holds several entries; their conditions need not be identical. Equal entries are not always repeated. Values without a mark were called inactive. Calls of active or inactive are those of the source. The call rests on the fitted dose curve; in most records, active means well fitted curve in either direction with a large enough effect; inconclusive means small, poorly fitted or top-dose-only effect; inactive means no such curve, though single readings can be large or run the other way.

What follows are molecules tested against Lysosomal alpha-glucosidase (Homo sapiens) (UniProt P10253) (assay: Confirmation of Inhibitors and Activators of Human alpha-Glucosidase From Spleen Homogenate Using an Alternate Red Fluorescent Susbtrate). Conditions: resorufin-glucoside fluorescence; series mostly up to 62.8 µM; activity change, negative = inhibition: at the top concentration.
Excerpt: NIH Chemical Genomics Center [NCGC] NIH Molecular Libraries Probe Production centers Network [MLPCN] MLPCN Grant: 1R03MH084841-01 Assay Submitter (PI): Wei Zheng NCGC Assay Overview: Alpha-glucosidase is responsible for hydrolysis of terminal, non-reducing 1,4-linked alpha-D-glucose residues with release of alpha-D-glucose. It is a lysosomal hydrolase that is required for the degradation of a small percentage (1-3%) of cellular glycogen in human. Deficiency of this enzyme results in glycogen-storage disease type II (GSDII), also referred to as Pompe disease, an autosomal recessive disorder. Structurally normal glycogen is accumulated in lysosomes and cytoplasm in affected patients, primarily in muscle tissues. Excessive glycogen storage within lysosomes may interrupt normal functioning of other organelles and leads to cellular injury. In turn, this leads to enlargement and dysfunction of the entire organ involved (eg, cardiomyopathy and muscle weakness). It has reported that the improper folding and trafficking of alpha-glucosidase resultinged from the genetic mutations may account for a significant number of Pomrope patients. […] We optimized this alpha-glucosidase assay in 1536-well plate format for identifying the novel small molecule inhibitors with the structures other than the sugar analogs in order to develop the new pharmacological chaperones. In particular, this assay is directed towards discovering compounds active in a more natural setting, tissue homogenate, that may have been missed by screens of the purified enzyme under more stringent conditions. This assay attempted to confirm hits from the primary screening using an alternate fluor than the primary screen used.
NCGC Assay Protocol Summary: This is a fluorogenic enzyme assay with Resorufin-alpha-D-glucopyranoside as the substrate and human spleen homogenate containing alpha-glucosidase as the enzyme preparation. Upon hydrolysis of this fluorogenic substrate, the resulting product, resorufin (which excites at 573 nm and emits at 610 nm) can be detected by a fluorescence plate reader. Data were normalized to the controls for basal activity (without enzyme) and 100% activity (with enzyme). The AC50 values were determined from concentration-response data modeled with the standard Hill equation. Assay buffer: 50 mM citric acid (titrated with potassium phosphate to pH 5.0), 0.01% Tween-20 (pH 5.0 is an optimal condition for this enzyme assay) 1536-well assay protocol for the alpha-glucosidase from human spleen homogenate: (1) Add 2 ul/well spleen homogenate (1 ug) (2) Add 23 nL compounds in DMSO solution. The final titration was 0.5 nM to 58 uM. (3) Add 2 ul of substrate (1 mM final) (4) Incubate at 37 C for 40 min (5) Add 2 ul stop solution (1M NaOH and 1M Glycine mixture, pH 10) (6) Detect the assay plate in a ViewLux plate reader (PerkinElmer) with […]. Keywords: Alpha-glucosidase, Pompe Disease, pharmacological chaperone, chaperone therapy, high throughput screening, alpha-glucosidase inhibitor, MLSMR, MLSCN, NIH Roadmap, qHTS and NCGC
`CCCN1CNc2c(c(=O)[nH]c(=S)n2CCc2cccc(Cl)c2Cl)C1` was tested, and the Potency was 0.891 µM (active).
For `COc1ccc(CCn2c(=S)[nH]c(=O)c3nccnc32)cc1OC`, the “activity change, negative = inhibition” value was 5.44%.
In the case of `CCCN1CNc2c(c(=O)[nH]c(=S)n2CCc2c(OC)cccc2OC)C1`, the Potency is reported as 35.5 µM (active).
`CC(=O)Nc1ccc(S(=O)(=O)N2CCN(c3ccc(C(C)=O)cc3)CC2)cc1` was tested, and the “activity change, negative = inhibition” value was 6%.
In the case of `O=C1Cc2cc(S(=O)(=O)N3CCN(c4ccc(Br)cc4)CC3)ccc2N1`, the “activity change, negative = inhibition” value is reported as -12.5% [at 130 µM].
In the case of `CCCN1CNc2c(c(=O)[nH]c(=S)n2CCc2cc(C)cc(C)c2)C1`, the Potency is reported as 4.47 µM (active).
For `COc1ccc(CCn2c3c(c(=O)[nH]c2=S)CN(Cc2ccccc2)CN3)cc1OC`, the Potency was 7.94 µM (active).
For `CC(=O)c1ccc(N2CCN(S(=O)(=O)c3ccc4c(c3)C(=O)OC4)CC2)cc1`, the “activity change, negative = inhibition” value was 9.03%.
With `CCCN1CNc2c(c(=O)[nH]c(=S)n2CCc2ccc3c(c2)OCCO3)C1` the Potency was 8.91 µM (active).
For `CCCN1CNc2c(c(=O)[nH]c(=S)n2CCc2cccs2)C1`, the Potency was 31.6 µM (active).
`COc1ccc(CCc2c[nH]c(=O)c3cncnc23)cc1OC` was tested, and the “activity change, negative = inhibition” value was 0.972%.
For `CC(=O)c1ccc(N2CCN(C(=O)c3ccc4c(c3)CCC(=O)N4)CC2)cc1`, the “activity change, negative = inhibition” value was -2.32%.
With `CCCCN1C[C@H](O)[C@@H](O)[C@H](O)[C@H]1CO` the “activity change, negative = inhibition” value was -94.3%.
For `COc1ccc(CCn2c(=S)[nH]c(=O)c3[nH]cnc32)cc1OC`, the “activity change, negative = inhibition” value was 7.23%.
With `CCCN1CNc2c(c(=O)[nH]c(=S)n2CCc2c(C)cccc2C)C1` the Potency was 2.82 µM (active).
In the case of `COc1ccc(CCn2c3c(c(=O)[nH]c2=S)CN(C(C)C)CN3)cc1OC`, the Potency is reported as 12.6 µM (active).
With `CCCN1CNc2c(c(=O)[nH]c(=S)n2CCc2ccc(C)cc2C)C1` the Potency was 11.2 µM (active).
For `CC(=O)c1ccc(N2CCN(S(=O)(=O)c3ccc4c(c3)OCC(=O)N4)CC2)cc1`, the “activity change, negative = inhibition” value was 3.49%.
In the case of `CCCN1CNc2c(c(=O)[nH]c(=S)n2CCc2cc(OC)ccc2OC)C1`, the Potency is reported as 12.6 µM (active).
`O=C1Cc2cc(S(=O)(=O)N3CCN(c4ccc(CO)cc4)CC3)ccc2N1` was tested, and the Potency was 13 µM [inhibitor] (active).
With `CC(=O)c1ccc(N2CCN(S(=O)(=O)c3ccc4[nH]c(=O)oc4c3)CC2)cc1` the “activity change, negative = inhibition” value was -4.53%.
`CC(=O)c1ccc(N2CCN(S(=O)(=O)c3ccc4c(c3)oc(=O)n4C)CC2)cc1` was tested, and the “activity change, negative = inhibition” value was 4.41%.
With `CCCN1CNc2c(c(=O)[nH]c(=S)n2CCc2cc(Cl)ccc2Cl)C1` the Potency was 10 µM (active).
For `O=S(=O)(c1ccc(Cl)cc1)N1CCN(c2nc(-c3cccs3)nc3ccccc23)CC1`, the “activity change, negative = inhibition” value was 4.37%.
For `CC(=O)c1ccc(N2CCN(S(=O)(=O)c3ccc4c(c3)C(Cl)(Cl)C(=O)N4)CC2)cc1`, the Potency was 20.6 µM [inhibitor] (active) and 32.6 µM [inhibitor] (active).
With `COc1ccc(N2CCN(S(=O)(=O)c3ccc4c(c3)CC(=O)N4)CC2)cc1` the Potency was 6.68 µM [inhibitor] (active).
For `CC(=O)c1ccc(N2CCN(S(=O)(=O)c3ccc4[nH]c(=O)[nH]c4c3)CC2)cc1`, the “activity change, negative = inhibition” value was -4.25%.
In the case of `O=C1Cc2cc(S(=O)(=O)N3CCN(c4ccc([N+](=O)[O-])cc4)CC3)ccc2N1`, the Potency is reported as 5.8 µM [inhibitor] (active).
With `CCCN1CNc2c(c(=O)[nH]c(=S)n2CCc2ccccc2C)C1` the Potency was 12.6 µM (active).
In the case of `CCCN1CNc2c(c(=O)[nH]c(=S)n2Cc2ccc(OC)c(OC)c2)C1`, the Potency is reported as 5.01 µM (active).
With `O=C1Cc2cc(S(=O)(=O)N3CCN(c4ccc(Cl)cc4)CC3)ccc2N1` the “activity change, negative = inhibition” value was -28.1% [at 130 µM].
With `COc1ccc(C#Cc2cnc(Cl)c3cncnc23)cc1OC` the “activity change, negative = inhibition” value was 7.5%.
With `O=C1Cc2cc(S(=O)(=O)N3CCN(c4cccc(C(F)(F)F)c4)CC3)ccc2N1` the Potency was 8.41 µM [inhibitor] (active).
With `CCCN1CNc2c(c(=O)[nH]c(=S)n2CCC(C)C)C1` the “activity change, negative = inhibition” value was -2.72%.
With `CC(=O)c1ccc(N2CCN(S(=O)(=O)c3ccc4c(c3)CCC(=O)N4)CC2)cc1` the “activity change, negative = inhibition” value was 9.43%.
For `CCCN1CNc2c(c(=O)[nH]c(=S)n2CCc2ccc(C)cc2)C1`, the Potency was 14.1 µM (active).
In the case of `CC(=O)c1ccc(N2CCN(S(=O)(=O)c3ccc(N4CCCC4=O)cc3)CC2)cc1`, the “activity change, negative = inhibition” value is reported as 2.9%.
With `COC(=O)c1ccc(N2CCN(S(=O)(=O)c3ccc4c(c3)CC(=O)N4)CC2)cc1` the Potency was 1.16 µM [inhibitor] (active).
`CCCN1CNc2c(c(=O)[nH]c(=S)n2CCC)C1` was tested, and the “activity change, negative = inhibition” value was -4.56%.
For `CC(=O)c1ccc(N2CCN(S(=O)(=O)c3ccc4c(c3)CCCN4C(C)=O)CC2)cc1`, the “activity change, negative = inhibition” value was 10.5%.
